# Results reported in PubChem BioAssay (EPA / NIEHS).
# Results filed as inconclusive are left out. The source made the active and inactive calls. Rule for the calls: active = hit-call score of the fitted dose curve at least 0.9, where 1 is the maximum; inconclusive = response in the unintended direction; inactive = score below 0.9.
# Key:
# [1] = biological target: rat CYP2C12, Cyp2c12 (gene 25011) (UniProt P11510); test: NVS_ADME_rCYP2C12: NovaScreen (NVS) CYP450-related Enzyme Activity (ADME) Assay for rat CYP2C12 (AID 2283119)
# Outline: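 Cell-free recombinant rat CYP2C12 activity read by fluorescence 0.5 h after dosing; loss of signal versus acetonitrile control. Primary screen in duplicate at 10 uM; actives then run in concentration-response format.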
# [2] = biological target: human Acetylcholinesterase (AChE), ACHE (gene 43) (UniProt P22303); test: NVS_ENZ_hAChE: NovaScreen (NVS) Enzymatic Assay for human Acetylcholinesterase (AChE) (AID 2283129)
# Outline: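 Cell-free colorimetric enzyme-activity assay; compounds read 0.33 hour after dosing, loss of signal vs DMSO baseline. Primary screen in duplicate at 25 uM single concentration, with active compounds retested in concentration series.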
# [3] = biological target: rat Gamma-Aminobutyric Acid Type A Receptor BDZ, alpha 6 site (GABARa6), Gabra6 (gene 29708) (UniProt P30191); test: NVS_LGIC_rGABARa6: NovaScreen (NVS) Ligand-Gated Ion Channel Assay for rat Gamma-Aminobutyric Acid Type A Receptor BDZ, alpha 6 site (GABARa6) (AID 2283339)
# Outline: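 Rat cerebellar membranes; radioligand binding, filtration and scintillation counting, read 1 h after dosing. Single-concentration duplicate screen at 25 uM, then concentration-response up to 50 uM for actives; loss of signal fitted versus DMSO baseline.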
# [4] = read-out: xenobiotic metabolism (CYP2C9), CYP2C9 (gene 1559); test: CLD_CYP2C9_6hr: CellzDirect (CLD) Gene Expression Assay for xenobiotic metabolism (CYP2C9) at 6 hours (AID 2283664)
# Outline: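 Primary human hepatocytes dosed daily with test chemicals at multiple concentrations; harvested at 6 h. CYP2C9 mRNA induction measured by qNPA chemiluminescence. Gain of signal fitted against 0.2% DMSO vehicle; cytotoxicity annotated from phase-contrast morphology.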
# [5] = biological target: human AMP-activated Protein Kinase, alpha 1 (AMPKa1), PRKAA1 (gene 5562) (UniProt Q13131); test: NVS_ENZ_hAMPKa1: NovaScreen (NVS) Enzymatic Assay for human AMP-activated Protein Kinase, alpha 1 (AMPKa1) (AID 2283130)
# Outline: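 Recombinant human AMPKα1 activity was measured cell-free by fluorescent substrate conversion with electrophoretic mobility-shift separation, 1 h after dosing. Duplicate single-point screening was at 25 uM; actives (≥30% inhibition) were retested in concentration-response up to 50 uM.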
# [6] = biological target: rat Acetylcholinesterase (AChE), Ache (gene 83817) (UniProt P37136); test: NVS_ENZ_rAChE: NovaScreen (NVS) Enzymatic Assay for rat Acetylcholinesterase (AChE) (AID 2283233)
# Outline: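 Rat brain membrane acetylcholinesterase activity measured colorimetrically 0.33 h after compound addition, loss of signal relative to DMSO. Primary screen in duplicate at 25 uM; actives re-run as concentration-response with 50 uM top concentration.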
# [7] = biological target: rat Monoamine Oxidase, MAO-B, Peripheral (MAOBP), Maob (gene 25750) (UniProt P19643); test: NVS_ENZ_rMAOBP: NovaScreen (NVS) Enzymatic Assay for rat Monoamine Oxidase, MAO-B, Peripheral (MAOBP) (AID 2283242)
# [8] = biological target: human Neonicotinoid receptor (NNR), CHRNA2 (gene 1135) (UniProt Q15822); test: NVS_LGIC_hNNR_NBungSens: NovaScreen (NVS) Ligand-Gated Ion Channel Assay for human Neonicotinoid receptor (NNR) (AID 2283313)
# Outline: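 Radioligand displacement on human neuroblastoma membranes, 2 h, filter-based scintillation counting. Primary screen in duplicate at 25 uM; chemicals passing threshold (e.g. 30% inhibition) run singleton concentration-response to 50 uM; loss of binding fitted versus DMSO.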
# [9] = biological target: human CYP4F12, CYP4F12 (gene 66002) (UniProt Q9HCS2); test: NVS_ADME_hCYP4F12: NovaScreen (NVS) CYP450-related Enzyme Activity (ADME) Assay for human CYP4F12 (AID 2283111)
# Outline: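 Cell-free fluorescence assay of recombinant human CYP4F12 activity on a specific substrate, read 0.5 h after dosing. Primary screen in duplicate at 10 uM, then concentration series for actives; loss of signal fitted against acetonitrile negative control.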
# [10] = biological target: Voltage-dependent N-type calcium channel subunit alpha-1B (Rattus norvegicus) (UniProt Q02294); test: NVS_IC_rCaChN: NovaScreen (NVS) Ion Channel Assay for rat Calcium Channel, Type N (CaChN) (AID 2283317)
# [11] = biological target: human Aurora Kinase A - serine/threonine-protein Kinase 6 (AurA), AURKA (gene 6790) (UniProt O14965); test: NVS_ENZ_hAurA: NovaScreen (NVS) Enzymatic Assay for human Aurora Kinase A - serine/threonine-protein Kinase 6 (AurA) (AID 2283142)
# Outline: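 Cell-free enzymatic assay with human Aurora A, 1 hour after dosing. Fluorescent substrate turnover detected after electrophoretic mobility shift separation of substrate and product. Screened at 25 uM, actives retested in concentration-response up to 50 uM.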
# [12] = biological target: human Fibroblast Growth Factor Receptor 1 (FGFR1), FGFR1 (gene 2260) (UniProt P11362); test: NVS_ENZ_hFGFR1: NovaScreen (NVS) Enzymatic Assay for human Fibroblast Growth Factor Receptor 1 (FGFR1) (AID 2283159)
# Outline: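 Cell-free recombinant kinase with fluorescent substrate, product separated by electrophoretic mobility shift; read 1 hour after dosing, loss of signal relative to DMSO. Initial screen in duplicate at 25 uM, actives followed in concentration series.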
# [13] = biological target: human Tyrosine Protein Kinase Receptor Tie-2 (Tie2), TEK (gene 7010) (UniProt Q02763); test: NVS_ENZ_hTie2: NovaScreen (NVS) Enzymatic Assay for human Tyrosine Protein Kinase Receptor Tie-2 (Tie2) (AID 2283225)
# Outline: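 Recombinant human Tie2 kinase activity was read cell-free by fluorescence with electrophoretic mobility shift, 1 hour after dosing. The screen used 25 uM in duplicate, then concentration-response up to 50 uM. Signal loss was scored against DMSO.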
# [14] = biological target: human Caspase 2 (CASP2), CASP2 (gene 835) (UniProt P42575); test: NVS_ENZ_hCASP2: NovaScreen (NVS) Enzymatic Assay for human Caspase 2 (CASP2) (AID 2283135)
# Outline: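 E. coli-expressed enzyme in a cell-free protease assay, fluorescence read 1 h after dosing. Compounds at 25 uM in duplicate, with concentration-response up to 50 uM for hits; loss of signal against DMSO baseline.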
# [15] = biological target: Norway rat Vesicular Monoamine Transporter (VMAT2), neurotransmitter transporter, Slc18a2 (gene 25549) (UniProt Q01827); test: NVS_TR_rVMAT2: NovaScreen (NVS) Transporter Assay for Norway rat Vesicular Monoamine Transporter (VMAT2), neurotransmitter transporter (AID 2283376);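 note: actives lower the bound radioligand signal below the DMSO level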
# Outline: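 Radioligand displacement binding on rat forebrain tissue preparation, filter-based scintillation read-out 1 hour after dosing. Primary screen in duplicate at 25 uM, then concentration series for actives; loss of signal versus DMSO.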
# human CYP4F12, CYP4F12 (gene 66002), sequence (Q9HCS2 whole entry, looked up): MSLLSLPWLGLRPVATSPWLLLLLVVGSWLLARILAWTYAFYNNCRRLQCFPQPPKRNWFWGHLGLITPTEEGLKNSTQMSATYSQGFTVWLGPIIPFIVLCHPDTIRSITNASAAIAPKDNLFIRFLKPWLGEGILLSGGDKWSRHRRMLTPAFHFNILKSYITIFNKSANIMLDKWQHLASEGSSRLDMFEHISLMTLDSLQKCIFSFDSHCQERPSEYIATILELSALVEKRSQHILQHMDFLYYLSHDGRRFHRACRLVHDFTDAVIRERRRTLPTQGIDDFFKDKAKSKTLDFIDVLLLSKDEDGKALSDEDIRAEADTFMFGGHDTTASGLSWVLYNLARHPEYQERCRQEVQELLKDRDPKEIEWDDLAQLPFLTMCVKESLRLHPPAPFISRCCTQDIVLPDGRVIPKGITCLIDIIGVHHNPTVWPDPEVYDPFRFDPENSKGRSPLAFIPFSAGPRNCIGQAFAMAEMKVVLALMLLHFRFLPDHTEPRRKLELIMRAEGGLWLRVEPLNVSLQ
# human Acetylcholinesterase (AChE), ACHE (gene 43), sequence (P22303 whole entry, looked up): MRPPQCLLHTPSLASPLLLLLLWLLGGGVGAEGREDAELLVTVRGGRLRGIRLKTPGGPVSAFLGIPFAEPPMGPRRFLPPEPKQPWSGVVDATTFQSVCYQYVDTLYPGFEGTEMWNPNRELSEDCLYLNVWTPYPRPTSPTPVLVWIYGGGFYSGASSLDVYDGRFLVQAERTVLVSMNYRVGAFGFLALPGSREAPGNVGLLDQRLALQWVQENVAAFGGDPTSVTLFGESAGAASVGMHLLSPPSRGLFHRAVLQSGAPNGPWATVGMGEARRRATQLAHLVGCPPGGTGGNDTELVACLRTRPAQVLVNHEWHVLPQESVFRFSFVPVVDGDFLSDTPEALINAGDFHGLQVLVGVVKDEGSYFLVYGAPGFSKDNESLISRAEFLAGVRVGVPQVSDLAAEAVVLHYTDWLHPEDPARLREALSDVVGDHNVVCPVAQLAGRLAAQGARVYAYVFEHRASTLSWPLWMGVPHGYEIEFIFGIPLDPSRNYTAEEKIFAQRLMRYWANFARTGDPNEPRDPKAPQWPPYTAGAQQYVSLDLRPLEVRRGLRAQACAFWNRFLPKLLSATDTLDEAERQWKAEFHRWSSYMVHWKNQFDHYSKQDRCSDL
# Norway rat Vesicular Monoamine Transporter (VMAT2), neurotransmitter transporter, Slc18a2 (gene 25549), sequence (Q01827 whole entry, looked up): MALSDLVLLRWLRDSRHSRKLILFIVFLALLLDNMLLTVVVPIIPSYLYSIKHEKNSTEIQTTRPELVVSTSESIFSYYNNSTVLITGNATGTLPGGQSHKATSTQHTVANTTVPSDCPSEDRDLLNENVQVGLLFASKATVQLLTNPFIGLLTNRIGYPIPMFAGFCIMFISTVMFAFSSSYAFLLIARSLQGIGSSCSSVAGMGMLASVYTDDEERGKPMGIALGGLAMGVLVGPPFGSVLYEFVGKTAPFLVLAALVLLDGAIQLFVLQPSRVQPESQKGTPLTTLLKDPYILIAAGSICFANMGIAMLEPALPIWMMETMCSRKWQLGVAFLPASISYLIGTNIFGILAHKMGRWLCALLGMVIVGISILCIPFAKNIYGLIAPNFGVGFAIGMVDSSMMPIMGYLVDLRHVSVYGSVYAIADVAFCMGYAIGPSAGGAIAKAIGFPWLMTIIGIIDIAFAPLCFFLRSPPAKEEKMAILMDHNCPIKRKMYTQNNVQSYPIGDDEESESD
# human Caspase 2 (CASP2), CASP2 (gene 835), sequence (P42575 whole entry, looked up): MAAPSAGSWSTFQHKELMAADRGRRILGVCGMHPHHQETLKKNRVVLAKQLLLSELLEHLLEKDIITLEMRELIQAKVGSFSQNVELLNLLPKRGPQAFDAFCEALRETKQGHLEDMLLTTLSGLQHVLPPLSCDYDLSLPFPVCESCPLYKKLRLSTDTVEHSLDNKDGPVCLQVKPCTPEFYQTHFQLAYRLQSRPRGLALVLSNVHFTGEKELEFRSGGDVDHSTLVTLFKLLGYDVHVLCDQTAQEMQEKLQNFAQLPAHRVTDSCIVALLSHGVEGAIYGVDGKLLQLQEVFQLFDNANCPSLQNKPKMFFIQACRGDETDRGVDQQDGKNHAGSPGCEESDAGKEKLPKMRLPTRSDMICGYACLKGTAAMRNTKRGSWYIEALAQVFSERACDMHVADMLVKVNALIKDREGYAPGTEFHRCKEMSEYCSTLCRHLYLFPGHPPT
# rat Acetylcholinesterase (AChE), Ache (gene 83817), sequence (P37136 whole entry, looked up): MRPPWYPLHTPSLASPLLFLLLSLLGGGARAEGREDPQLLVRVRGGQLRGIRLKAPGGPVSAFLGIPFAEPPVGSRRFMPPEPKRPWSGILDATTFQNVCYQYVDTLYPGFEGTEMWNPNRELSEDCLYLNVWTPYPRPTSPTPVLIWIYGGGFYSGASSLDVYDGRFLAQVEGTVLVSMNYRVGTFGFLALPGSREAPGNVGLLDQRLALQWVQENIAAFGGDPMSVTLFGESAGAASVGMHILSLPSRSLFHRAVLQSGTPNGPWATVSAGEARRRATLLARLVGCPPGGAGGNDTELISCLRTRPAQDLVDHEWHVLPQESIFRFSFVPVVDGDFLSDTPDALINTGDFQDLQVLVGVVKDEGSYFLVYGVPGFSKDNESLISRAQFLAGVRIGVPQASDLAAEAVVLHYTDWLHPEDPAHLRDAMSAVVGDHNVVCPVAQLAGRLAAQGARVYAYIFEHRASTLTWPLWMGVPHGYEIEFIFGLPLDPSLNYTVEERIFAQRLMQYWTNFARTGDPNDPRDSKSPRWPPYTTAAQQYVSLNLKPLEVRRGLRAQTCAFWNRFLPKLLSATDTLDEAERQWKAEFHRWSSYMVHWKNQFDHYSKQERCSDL
# human Neonicotinoid receptor (NNR), CHRNA2 (gene 1135), sequence (Q15822 whole entry, looked up): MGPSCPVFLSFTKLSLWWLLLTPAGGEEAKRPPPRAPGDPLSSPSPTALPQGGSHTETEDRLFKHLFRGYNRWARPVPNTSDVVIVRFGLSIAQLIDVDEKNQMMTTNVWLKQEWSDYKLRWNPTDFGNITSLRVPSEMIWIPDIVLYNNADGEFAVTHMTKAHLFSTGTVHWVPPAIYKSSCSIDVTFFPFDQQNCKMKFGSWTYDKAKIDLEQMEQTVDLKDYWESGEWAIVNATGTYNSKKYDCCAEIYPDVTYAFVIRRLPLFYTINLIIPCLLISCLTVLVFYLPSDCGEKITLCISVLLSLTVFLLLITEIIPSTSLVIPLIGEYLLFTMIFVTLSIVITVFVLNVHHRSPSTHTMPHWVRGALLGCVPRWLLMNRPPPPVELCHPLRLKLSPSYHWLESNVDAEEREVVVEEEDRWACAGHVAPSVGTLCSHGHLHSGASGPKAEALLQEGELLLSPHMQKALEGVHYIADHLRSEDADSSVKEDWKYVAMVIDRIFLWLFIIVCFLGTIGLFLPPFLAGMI
# human AMP-activated Protein Kinase, alpha 1 (AMPKa1), PRKAA1 (gene 5562), sequence (Q13131 whole entry, looked up): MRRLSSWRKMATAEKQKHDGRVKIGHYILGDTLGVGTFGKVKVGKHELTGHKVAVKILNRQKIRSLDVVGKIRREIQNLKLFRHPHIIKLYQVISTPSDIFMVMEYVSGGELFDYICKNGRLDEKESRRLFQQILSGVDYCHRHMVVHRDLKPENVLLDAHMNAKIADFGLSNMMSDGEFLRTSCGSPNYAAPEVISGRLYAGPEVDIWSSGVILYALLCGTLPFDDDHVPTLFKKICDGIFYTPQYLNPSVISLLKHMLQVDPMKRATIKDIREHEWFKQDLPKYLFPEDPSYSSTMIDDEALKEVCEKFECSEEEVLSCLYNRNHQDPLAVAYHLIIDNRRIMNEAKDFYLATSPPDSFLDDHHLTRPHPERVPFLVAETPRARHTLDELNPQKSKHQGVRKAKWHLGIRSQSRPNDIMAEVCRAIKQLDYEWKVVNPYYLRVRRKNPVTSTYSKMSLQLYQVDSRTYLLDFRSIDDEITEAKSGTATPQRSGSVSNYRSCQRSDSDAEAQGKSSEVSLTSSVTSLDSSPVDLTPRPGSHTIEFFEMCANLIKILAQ
# rat CYP2C12, Cyp2c12 (gene 25011), sequence (P11510 whole entry, looked up): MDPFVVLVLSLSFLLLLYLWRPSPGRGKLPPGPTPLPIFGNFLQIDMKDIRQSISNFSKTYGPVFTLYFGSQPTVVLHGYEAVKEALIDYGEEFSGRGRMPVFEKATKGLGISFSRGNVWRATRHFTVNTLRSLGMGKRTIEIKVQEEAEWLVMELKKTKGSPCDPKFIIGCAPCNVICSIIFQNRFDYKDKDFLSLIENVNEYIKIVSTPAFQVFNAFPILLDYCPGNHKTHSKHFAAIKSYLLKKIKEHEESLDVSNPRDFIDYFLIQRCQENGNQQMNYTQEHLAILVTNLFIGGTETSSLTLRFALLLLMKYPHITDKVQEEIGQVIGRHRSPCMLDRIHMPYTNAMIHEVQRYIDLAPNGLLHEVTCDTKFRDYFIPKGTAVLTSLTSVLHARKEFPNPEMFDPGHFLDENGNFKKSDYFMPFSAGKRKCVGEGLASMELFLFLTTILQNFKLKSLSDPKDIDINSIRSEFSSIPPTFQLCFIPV
# human Aurora Kinase A - serine/threonine-protein Kinase 6 (AurA), AURKA (gene 6790), sequence (O14965 whole entry, looked up): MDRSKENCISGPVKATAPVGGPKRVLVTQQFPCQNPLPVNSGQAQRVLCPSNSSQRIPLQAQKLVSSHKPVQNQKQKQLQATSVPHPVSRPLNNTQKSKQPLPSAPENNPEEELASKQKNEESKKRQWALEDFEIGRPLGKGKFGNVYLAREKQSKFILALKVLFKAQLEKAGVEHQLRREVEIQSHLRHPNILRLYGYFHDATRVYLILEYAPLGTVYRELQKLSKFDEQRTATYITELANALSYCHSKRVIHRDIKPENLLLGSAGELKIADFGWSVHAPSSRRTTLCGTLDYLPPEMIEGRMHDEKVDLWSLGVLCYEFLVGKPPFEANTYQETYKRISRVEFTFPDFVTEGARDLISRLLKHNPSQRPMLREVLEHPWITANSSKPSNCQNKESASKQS
smiles,measurement,setting,value
COC(=O)c1ccccc1S(=O)(=O)NC(=O)Nc1nc(OC(F)F)cc(OC(F)F)n1,outcome,[1],inactive
same,outcome,[2],inactive
same,outcome,[3],inactive
same,outcome,[4],inactive
CCCCC(CC)COC(=O)CCCCCCCC(=O)OCC(CC)CCCC (stereo not given),outcome,[2],inactive
CNS(=O)(=O)c1cc(C(=O)N2CCC(CCN3C4CCC3CC(n3c(C)nc5ccccc53)C4)(c3cccc(F)c3)CC2)c(Cl)cc1F (stereo not given),outcome,[2],inactive
same,AC50,[5],36 µM (active)
same,outcome,[6],inactive
same,outcome,[7],inactive
same,outcome,[8],inactive
COC(=O)CCC(=O)OC,outcome,[9],inactive
same,outcome,[10],inactive
CN(C)C(=O)NC1(c2ccccc2)CCN(CC[C@@]2(c3ccc(F)c(F)c3)CN(C(=O)c3ccccc3)CCO2)CC1,outcome,[9],inactive
same,outcome,[11],inactive
same,outcome,[12],inactive
same,outcome,[13],inactive
O=C(OC[C@H]1O[C@@H](OC(=O)c2cc(O)c(O)c(OC(=O)c3cc(O)c(O)c(O)c3)c2)[C@H](OC(=O)c2cc(O)c(O)c(OC(=O)c3cc(O)c(O)c(O)c3)c2)[C@@H](OC(=O)c2cc(O)c(O)c(OC(=O)c3cc(O)c(O)c(O)c3)c2)[C@@H]1OC(=O)c1cc(O)c(O)c(OC(=O)c2cc(O)c(O)c(O)c2)c1)c1cc(O)c(O)c(OC(=O)c2cc(O)c(O)c(O)c2)c1,AC50,[2],0.644 µM (active)
same,AC50,[14],4.65 µM (active)
CCc1nc(N)nc(N)c1-c1ccc(Cl)cc1,outcome,[2],inactive
CCCCC(CC)COC(=O)c1ccccc1C(=O)O (stereo not given),outcome,[9],inactive
same,outcome,[15],inactive
CCCCCCOC(=O)CC(CC(=O)OCCCCCC)(OC(=O)CCC)C(=O)OCCCCCC,outcome,[2],inactive
same,outcome,[14],inactive
Cc1ccccc1Cl,AC50,[9],7.95 µM (active)
same,outcome,[15],inactive
